This is an account of results in PubChem BioAssay (NCI).

Structures are written as SMILES. The panel holds about 83,000 compounds, 20% with a hit somewhere; the sample as a whole holds those more often.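 Compound tested at a single concentration for 48 hours in 96-well plates; a percent growth value below 10 was scored as active.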 Values without a mark were called inactive. Calls of active or inactive are those of the source.

This experiment deals with MOLT-4 leukemia. As to the kind of experiment: NCI-60 one-dose screen, 48 h (100 = growth as untreated, 0 = no growth, -100 = all killed). The settings on record: 10 µM. Here is the method:
Growth inhibition of the MOLT-4 human tumor cell line is measured as a screen for anti-cancer activity. Cells are grown in 96 well plates and exposed to the test compound for 48 hours. Compounds are tested at a single concentration, which is 10^-5 M for most compounds. The reported endpoint is percent growth (GI% or GIPRCNT), where numbers from 0 - 100% represent growth inhibition, and numbers from -100% - 0 represent cell death. For example, a value of 40 represents 60% growth inhibition. A value of 0 means no net growth occurred over the course of the experiment. A value of -40 indicates 40% of cells at the beginning of the experiment died by the end of the experiment. A value of -100 means all cells are dead at the end of the experiment.
NCI-60 Human Tumor Cell Lines Screen was performed using the standard one-dose NCI protocol, which is described in more detail at https://dtp.cancer.gov/discovery_development/nci-60/default.htm.
Compounds with GIPRCNT values below 10 were considered active. Activity score was based on GIPRCNT using the following formula: […]
Score is 0 for GIPRCNT values of 100 or above, 50 for GIPRCNT values of 0, and 100 for GIPRCNT values of -100.
On to `CN(C)Cc1cccs1`, for which the growth was 96.3%.
Then `COc1ccc(NC(=O)CCn2cnc3c(cc(-c4ccccc4)n3-c3ccccc3)c2=O)cc1`, with 104%; and `O=C(O)c1ccc(CNc2ccc(C(=O)CCl)cc2)cc1`, with 87.9%.
To `CC(C)=C1CCC(C)C/C1=N\N=C(N)N` (stereo not given) belongs 98.8%; to `CCCCCCN=C(N)CCCCCCCCCCC(N)=NCCCCCC`, 38.2%.
To `COc1cccc(C2(C)Nc3ccccc3-c3nc4ccccc4n32)c1` (stereo not given) belongs 84.5%; to `O=C(CCc1ccccc1)N1CCN(C(=O)CCc2ccccc2)CC1`, 88.6%.
On to `CCc1c(C)[nH]c(=O)c(C(N)=O)c1C#N`, for which the growth was 107%.
Turning to `CCOc1nc(-c2ccccc2)cc2c(O)c(C(=O)NC(C)C)[nH]c(=O)c12`, the growth is 99.1%.
On to `Clc1ccc(-c2nc(-c3cccs3)cn3ccnc23)cc1`, for which the growth was 62.4%.
Then `O=C(OCc1ncc(-c2ccc(C(F)(F)F)cc2)c(NC2CCCCCC2)n1)c1c(F)c(F)c(F)c(F)c1F`, with 79.1%; and `CCOC(=O)/C(C#N)=C(/C)C1CC1`, with 114%; and `CS(=O)(=O)Nc1ccc(Nc2c3ccccc3nc3cc(Cl)ccc23)cc1`, with -5.91% (active).
To `Cc1ccc([P+](Cc2ccc([N+](=O)[O-])cc2)(c2ccc(C)cc2)c2ccc(C)cc2)cc1` belongs 52.4%; to `O=c1oc2cc(OS(=O)(=O)C3CC3)ccc2c2c1CCCCCC2`, 65.6%; to `COc1cccc(C(=O)N(c2ccc(F)c(F)c2)C(C(=O)NC(C)(C)C)c2cc3c(C)cc(C)cc3nc2Cl)c1` (stereo not given), 43.8%.
`COc1ccc(-c2nc(NC(=O)CS(=O)(=O)c3ccc(F)cc3)sc2C)cc1`: the growth was 35.5%.
`Oc1[nH]c2ccccc2c1/C=c1/cc2c(c(-c3ccc(C(F)(F)F)cc3)n1)=Nc1ccccc1-2`: the growth is 29.6%.
Then `C[N+]1=C(/C=C/c2ccc(I)cc2)C(C)(C)c2ccccc21`, with 8.77% (active).
With `CCCCCCCCCCN=C(c1ccc(N(C)C)cc1)c1ccc(N(C)C)cc1`, the growth was 24.6%.
To `COc1ccc(S(=O)(=O)Nc2cc(/C=C\c3cc(OC)c(OC)c(OC)c3)ccc2OC)cc1` belongs 8.46% (active); to `O=C(Nc1ccc(OS(=O)(=O)Cc2ccccc2)cc1)C12CC3CC(CC(C3)C1)C2`, 41.5%; to `Brc1ccc(-c2cn3ccnc3c(-c3ccc(Br)cc3)n2)cc1`, 30.4%.
To `COc1cc(CSc2nc3ccc(Cl)cc3c(=O)n2Cc2ccccc2)cc(OC)c1OC` belongs 29.4%; to `C[C@]12CC[C@H]3[C@@H](CCC4=CC(=O)CC[C@@]43C)[C@@H]1CC[C@@H]2c1csc(N)n1`, 27.7%.
With `COc1ccc(-c2[nH]ncc2/C=C/c2cc(C(F)(F)F)[nH]c(=O)n2)cc1`, the growth is 86%.
To `O=c1oc2c3ccc4cnccc4c3[nH]c2c2ccccc12` belongs 13.7%.
To `COc1cc(CSc2nc3ccc(Cl)cc3c(=O)n2-c2ccccc2)cc(OC)c1OC` belongs 69.8%; to `COc1ccc(-c2cc(/C=C3\C(=O)Nc4cc(Cl)ccc43)[nH]n2)cc1`, 21.7%.
To `Cc1cccc2c1O/C(=C\c1ncc([N+](=O)[O-])n1C)C2=O` belongs -0.52% (active); to `CCCCCC(=O)N1c2ccccc2NC2=C(C(=O)CC(c3ccc(OC)c(OC)c3)C2)C1c1ccc(C(F)(F)F)cc1` (stereo not given), 37%.
Take `COc1cc2ccnc(C=O)c2cc1OC`: the growth is 29.7%.
Then `CC(C)C[C@H](NC(=O)CCn1ccc2ccccc2c1=O)B(O)O`, with 5.52% (active).
Turning to `O=[N+]([O-])C1CC2C=CC1C2` (stereo not given), the growth was 96.1%.
Take `COc1ccc2c(=O)cc(C(Cl)(Cl)Cl)oc2c1`: the growth was -23.9% (active).
Regarding `NC1CCC(Nc2nc(NCc3ccc(-c4cccs4)nc3)c3ncn(C4CCCC4)c3n2)CC1` (stereo not given), the growth is -16.3% (active).
Then `O=[N+]([O-])c1ccc(-c2nc(-c3ccccc3)c(-c3ccccc3)n2-c2ccccc2)cc1`, with -44.6% (active); and `O=C1/C(=C/c2ccc(O)cc2)Oc2ccc(Cl)cc21`, with 81.1%.
Then `O=S(=O)(NC1c2ccccc2Oc2ccccc21)c1ccccc1`, with 88.1%; and `CCCCCCCC/C=C/CCCCCCCCC1=NCCN1CCO`, with 34.3%.
